These results are taken from PubChem BioAssay (NCATS).

Results filed as inconclusive are left out. Active and inactive are the calls of the source. Unless noted, calls come from the whole dose curve; as a rule, active = well fitted curve in the direction sought with a large enough effect; inconclusive = small, poorly fitted or top-dose-only effect, or another doubt; inactive = no such curve, though single readings can be large; an effect the other way counts as inactive or inconclusive.

For experiment [1], the target named is Lysosomal acid glucosylceramidase (Homo sapiens) (UniProt P04062). Put plainly: Glucocerebrosidase-p2 (AID 348; in the data active = potency below about 10 µM; note: potency is the fitted concentration of half-maximal effect). As to conditions: purified GBA, blue fluorogenic substrate, 40 min. The essentials:
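Normal human glucocerebrosidase (0.2 nM) with blue fluorogenic substrate (80 uM final) in citrate/phosphate pH 5.9 with 10mM sodium taurocholate, 0.01% tween-20; 40 min RT, NaOH/glycine stop; fluorescence Ex 365/Em 440; AC50 from a titration from 0.6 nM upwards.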

The target in experiment [2] is Cytochrome P450 1A2 (Homo sapiens) (UniProt P05177). Kind of experiment: p450-cyp1a2 (AID 410; calls by dose curve; note: potency is the fitted concentration of half-maximal effect). The essentials: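 O-Demethylation of luciferin 6' methyl ether by human CYP1A2 is monitored as luciferase luminescence. Substrate sits at Km (100uM); enzyme is 20nM. Values are scaled to 57 uM furafylline as maximal inhibition.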
Cytochrome P450 1A2 (Homo sapiens), sequence (P05177 whole entry, looked up): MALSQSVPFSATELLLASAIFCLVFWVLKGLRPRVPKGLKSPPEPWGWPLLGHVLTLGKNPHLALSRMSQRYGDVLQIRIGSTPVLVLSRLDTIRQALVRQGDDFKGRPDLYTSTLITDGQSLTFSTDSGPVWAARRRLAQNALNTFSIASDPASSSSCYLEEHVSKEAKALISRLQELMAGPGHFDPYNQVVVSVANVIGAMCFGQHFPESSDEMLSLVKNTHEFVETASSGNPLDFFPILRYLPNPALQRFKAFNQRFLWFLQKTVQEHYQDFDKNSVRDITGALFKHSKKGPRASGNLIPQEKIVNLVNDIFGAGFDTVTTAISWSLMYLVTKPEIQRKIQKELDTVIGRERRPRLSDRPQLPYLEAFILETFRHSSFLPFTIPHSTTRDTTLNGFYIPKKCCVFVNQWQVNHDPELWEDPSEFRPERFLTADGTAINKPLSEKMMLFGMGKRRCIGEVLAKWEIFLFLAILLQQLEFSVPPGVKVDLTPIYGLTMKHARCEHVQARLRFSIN
The nature of experiment [3]: NFAT Signaling Pathway (AID 444; active = well fitted curve in either direction with a large enough effect, not every such curve was filed as active;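 note: carbachol stimulus at about its EC50 of 1 µM final; % is set by controls: 0 for no effect and ±100 for the full control effect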). Conditions: Jurkat NFAT-bla M1, carbachol, beta-lactamase ratio, 5 h; at 7.69 µM (top of the series). The essentials: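 Jurkat cells with NFAT-driven β-lactamase reporter and co-expressed M1 receptor, stimulated with carbachol (final 1 uM, ~EC50), compound titration, 5 h at 37 °C. CCF4 loaded 1 h at RT; 460/530 nm ratio gave %activity and AC50.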

Experiment [4] is described as follows: Stat Signaling Pathway (AID 446; active = well fitted curve in either direction with a large enough effect, not every such curve was filed as active;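 note: ME-180 cervical cancer cells given 40 pM IL-6 alongside compound; SIE-controlled beta-lactamase reporter measured as 460/530 nm FRET emission ratio; % is set by controls: 0 for no effect and ±100 for the full control effect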). Conditions: ME-180 (cervical carcinoma) SIE beta-lactamase reporter, IL-6 stimulated, 5 h; at 7.69 µM (top of the series). The method in brief:
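Compound effects on IL-6-induced STAT reporter activity were measured in ME-180 cells. After overnight culture, cells were co-treated with 40 pM IL-6 for 5 hrs before beta-lactamase substrate loading at room temperature.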

In experiment [5] the target is Glucocorticoid receptor (Homo sapiens) (UniProt P04150). Put plainly: GR-GFP Redistribution (AID 450;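 active = compounds whose dose series gives a full or clear partial fitted curve of increased nuclear translocation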; note: potency is the fitted concentration of half-maximal effect). Conditions: U2OS GR-GFP nuclear translocation, laser cytometry, 2 h.
Glucocorticoid receptor (Homo sapiens), sequence (P04150 whole entry, looked up): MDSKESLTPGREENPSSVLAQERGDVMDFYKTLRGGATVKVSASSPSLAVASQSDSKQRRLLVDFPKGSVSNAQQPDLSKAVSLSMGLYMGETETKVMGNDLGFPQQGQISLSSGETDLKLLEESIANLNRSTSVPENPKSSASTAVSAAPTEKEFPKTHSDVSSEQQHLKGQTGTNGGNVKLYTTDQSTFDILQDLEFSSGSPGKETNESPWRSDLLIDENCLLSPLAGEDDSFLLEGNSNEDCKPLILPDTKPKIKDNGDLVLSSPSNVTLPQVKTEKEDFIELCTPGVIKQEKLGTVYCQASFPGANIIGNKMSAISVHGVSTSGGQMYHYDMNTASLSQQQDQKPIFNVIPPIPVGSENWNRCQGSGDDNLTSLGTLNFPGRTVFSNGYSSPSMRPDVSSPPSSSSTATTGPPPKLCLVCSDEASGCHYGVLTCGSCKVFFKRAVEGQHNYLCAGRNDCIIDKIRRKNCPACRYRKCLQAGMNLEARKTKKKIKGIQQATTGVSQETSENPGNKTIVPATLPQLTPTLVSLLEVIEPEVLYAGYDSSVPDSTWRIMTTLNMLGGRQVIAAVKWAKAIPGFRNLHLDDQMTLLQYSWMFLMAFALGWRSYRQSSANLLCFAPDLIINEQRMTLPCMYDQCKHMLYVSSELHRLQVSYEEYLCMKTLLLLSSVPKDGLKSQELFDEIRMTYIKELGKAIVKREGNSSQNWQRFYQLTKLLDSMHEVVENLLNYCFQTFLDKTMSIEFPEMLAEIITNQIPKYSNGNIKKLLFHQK
The target is the same in experiment [6]. Kind of experiment: GR-EFC Redistribution (AID 451; calls by dose curve; note: potency is the fitted concentration of half-maximal effect). As to conditions: CHO-K1 GR-EFC translocation, beta-gal luminescence, 2 h. The method in brief:
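CHO-K1 cells expressing nuclear EA and GR-ED fragments of b-gal; compounds titrated up to 46 uM final, 2 h at 37 C. GR nuclear translocation read as complemented b-gal luminescence after 1 h RT detection.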

The target in experiment [7] is Mitogen-activated protein kinase 10 (Mus musculus) (UniProt Q61831). Kind of experiment: JNK3 AlphaScreen Assay (AID 530; active = well fitted curve in either direction with a large enough effect, not every such curve was filed as active;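 note: kinase came from lysate of stimulated human HepG2 cells; signal reports phosphorylation of biotinylated GST-cJun 1-79 at Ser73 with 10 µM ATP; % is set by controls: 0 for no effect and ±100 for the full control effect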). The method in brief: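 Activity was read by AlphaScreen after JNK3-containing HepG2 lysate (cytokine pre-activated) phosphorylated biotinylated GST-cJun with 10 uM ATP at room temperature. Phospho-Ser73 cJun antibody with Protein-A acceptor beads provided detection.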
Background: Alpha assays give light when donor and acceptor beads are brought close together.

For experiment [8], the target named is Cytochrome P450 3A4 (Homo sapiens) (UniProt P08684). Kind of experiment: qHTS Assay for Inhibitors and Substrates of Cytochrome P450 3A4 (AID 884). Note: % is set by controls: 0 for no effect and ±100 for the full control effect; nearly all actives have a fitted effect of over 50% in size. The essentials:
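Luminescent readout of luciferin produced by CYP3A4 (20 nM) dealkylation of Luciferin-PPXE, 25 uM (its KM). NADPH-driven reaction ran 60 min at RT after 10 min compound preincubation; data scaled to 57 uM ketoconazole as 100% inhibition.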

For experiment [9], the target named is Cytochrome P450 2D6 (Homo sapiens) (UniProt P10635). Put plainly: qHTS Assay for Inhibitors and Substrates of Cytochrome P450 2D6 (AID 891). Note: potency is the fitted concentration of half-maximal effect; nearly all actives have a fitted effect of over 60% in size. The essentials: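 Luminescent read-out of luciferin formed by 5 nM human CYP2D6 demethylating 30 uM Luciferin-ME EGE (Km level) over 60 min at room temperature after NADPH regeneration addition. Data normalized to full inhibition by 1.43 uM quinidine.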
Cytochrome P450 2D6 (Homo sapiens), sequence (P10635 whole entry, looked up): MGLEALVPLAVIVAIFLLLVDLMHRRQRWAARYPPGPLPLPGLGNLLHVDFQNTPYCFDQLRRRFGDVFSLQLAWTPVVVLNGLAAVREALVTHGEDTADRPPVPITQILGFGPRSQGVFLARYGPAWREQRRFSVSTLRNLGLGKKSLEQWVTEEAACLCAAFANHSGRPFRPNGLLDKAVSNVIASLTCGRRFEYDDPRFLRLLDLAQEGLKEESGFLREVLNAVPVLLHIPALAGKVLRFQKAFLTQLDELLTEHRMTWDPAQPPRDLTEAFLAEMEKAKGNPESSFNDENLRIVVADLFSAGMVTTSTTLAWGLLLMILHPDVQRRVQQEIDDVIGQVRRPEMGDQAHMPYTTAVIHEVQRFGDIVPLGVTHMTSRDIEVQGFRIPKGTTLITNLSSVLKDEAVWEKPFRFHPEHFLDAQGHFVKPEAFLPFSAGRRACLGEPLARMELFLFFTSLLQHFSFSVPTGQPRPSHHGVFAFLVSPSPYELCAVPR
(In general: In qHTS, concentration-response curves come from the screen itself.)

Experiment [10] concerns the target Cytochrome P450 2C19 (Homo sapiens) (UniProt P33261). Put plainly: qHTS Assay for Inhibitors and Substrates of Cytochrome P450 2C19 (AID 899). Note: potency is the fitted concentration of half-maximal effect; nearly all actives have a fitted effect of over 60% in size. The essentials:
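Signal comes from luciferase acting on luciferin released by CYP2C19-mediated hydroxylation of Luciferin-H EGE, 10uM (KM). Assay mix: 5nM enzyme, 50mM KPO4; 60 min at 37C with NADPH regeneration. Data normalized against 57uM ketoconazole.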

Experiment [11] in a line: Confirmation and Secondary Assay for Modulators of Hemoglobin Beta Chain Splicing at IVS2 654 locus (AID 910).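 Note: HeLa cells stably carrying EGFP split by mutant beta-globin IVS2-654 intron; % of control where 0% means no effect.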 The essentials: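 HeLa cells stably expressing EGFP interrupted by β-globin IVS2-654 intron, seeded overnight in Opti-MEM/2% FCS, then treated 2 days at 37 °C. Restored splicing read as total peak GFP intensity per well by laser scanning cytometry (488 nm excitation, 500–520 nm emission); 500 nM antisense PNA as control.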

The nature of experiment [12]: Confirmation and Secondary Assay for Modulators of Hemoglobin Beta Chain Splicing at IVS2 705 locus (AID 930).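 Note: HeLa cells stably expressing the EGFP-705 splicing reporter; GFP fluorescence per well restored by corrected splicing of the IVS2-705 intron in EGFP; % of control where 0% means no effect.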 The essentials:
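HeLa cells stably carrying EGFP interrupted by mutant beta-globin intron 2 (IVS2-705) treated 2 days at 37C with compound; 500 nM antisense PNA as control. Correct splicing read as total peak GFP intensity per well by laser-scanning cytometry.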

Experiment [13] is described as follows: qHTS Assay for Lipid Storage Modulators (AID 1519; calls by dose curve). As to conditions: Drosophila S3 cells, BODIPY lipid droplet/cell ratio, laser cytometry, cells loaded with oleic acid. The method in brief:
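Cells seeded at 5,000 per well were treated with compounds over a concentration series and loaded with oleic acid (400 uM, as added). Lipid droplet fluorescence (488 nm excitation, 500-530 nm channel) was read by laser-scanning cytometry and normalized to 20 uM Triacsin C.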

Experiment [14] deals with Ubiquitin carboxyl-terminal hydrolase 1 (Homo sapiens) (UniProt O94782). Put plainly: Inhibitors of USP1/UAF1: Pilot qHTS (AID 504865).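 Note: rhodamine fluorescence freed from ubiquitin-rhodamine substrate followed over time; top concentration of the series differs between compounds; % is set by controls: 0 for no effect and ±100 for the full control effect; nearly all actives have a fitted effect of over 35% in size.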 The essentials:
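In 50mM HEPES pH 7.8 containing 0.5mM EDTA, 1mM TCEP, 0.1 mg/ml BSA and 0.01% Tween-20, 1nM USP1/UAF1 is exposed to compound for 15 min, then Ub-Rho (150nM final) is added and fluorescence is read over time.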

Experiment [15] is described as follows: P-glycoprotein substrates identified in KB-3-1 adenocarcinoma cell line, qHTS therapeutic library screen (AID 1346986). Note: nearly all actives have a fitted effect of over 60% in size.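 Note: potency is the fitted concentration of half-maximal effect; potency is for cytotoxicity meaning loss of cell viability.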 The method in brief:
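In 1536-well format, 500 cells/well received pinned compound titrations and were incubated 72 h, 5% CO2. Viability was read by CellTiter-Glo; cytotoxic if AC50 < 10 uM and efficacy >50%.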

Experiment [16] in a line: Primary qHTS for small molecule stabilizers of the endoplasmic reticulum resident proteome: Secreted ER Calcium Modulated Protein (SERCaMP) assay (AID 1508630). Note: % is set by controls: 0 for no effect and ±100 for the full control effect. The method in brief:
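The SH-SY5Y reporter protocol was run at 3 concentrations up to 38.3 uM (primary) or 11 concentrations (follow-up): 16 h compound, 100 nM thapsigargin for 4 h, then extracellular luciferase luminescence.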

Experiment [17] deals with Glutathione peroxidase 1 (Homo sapiens) (UniProt P07203). Kind of experiment: Primary qHTS Assay for Inhibitors of Recombinant Selenoprotein Glutathione Peroxidase 1 (GPX1) (AID 1845191). Note: nearly all actives have a fitted effect of over 65% in size. The method in brief: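 GR-coupled readout: NADPH consumption tracked by fluorescence, ex 340/em 450 nm, at t=0 and after 15 min at RT. Final mix 10 nM GPX1, 1 mM GSH, 0.5 mM CHP, 0.5 mM NADPH, 100 nM GR, 0.01% BSA, following 30 min enzyme–compound preincubation.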
Glutathione peroxidase 1 (Homo sapiens), sequence (P07203 whole entry, looked up): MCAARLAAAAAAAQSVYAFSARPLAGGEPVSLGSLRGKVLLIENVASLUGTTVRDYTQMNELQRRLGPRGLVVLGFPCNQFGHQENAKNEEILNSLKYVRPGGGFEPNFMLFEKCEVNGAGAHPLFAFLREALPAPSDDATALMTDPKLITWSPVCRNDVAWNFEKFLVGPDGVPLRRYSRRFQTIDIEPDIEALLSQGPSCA

The nature of experiment [18]: P-glycoprotein substrates identified in KB-8-5-11 adenocarcinoma cell line, qHTS therapeutic library screen (AID 1346987). Note: % is set by controls: 0 for no effect and ±100 for the full control effect; nearly all actives have a fitted effect of over 65% in size. The essentials:
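Luminescence from CellTiter-Glo, read 5 min after addition, quantified survival of KB-8-5-11 (P-gp-overexpressing) cells exposed to compounds for 72 h. AC50 was derived from concentration-response curves.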

For experiment [19], the target named is Tyrosine-protein kinase Yes (Homo sapiens) (UniProt P07947). Put plainly: qHTS for small molecule inhibitors of Yes1 kinase: Primary Screen (AID 686947). Note: potency is the fitted concentration of half-maximal effect; nearly all actives have a fitted effect of over 60% in size. The method in brief:
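ADP-Glo luminescence reports ADP formed by 4 nM Yes1 phosphorylating poly(E4Y) (0.3 mg/mL) with 0.1 mM ATP for 60 min at room temperature, following 20 min compound preincubation; normalised between DMSO wells with and without enzyme.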

Experiment [20] in a line: qHTS for small molecule inhibitors of Yes1 kinase: Counter Assay (AID 686950).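 Note: no kinase present so only ADP-Glo detection of a fixed ADP amount is tested; luminescence from ADP-Glo reporting ADP in a fixed ATP and ADP mixture; 0% = DMSO wells with ATP plus ADP and -100% = ATP-only wells without ADP.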 The method in brief:
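No kinase present; 0.08 mM ATP + 0.02 mM ADP in 50 mM Tris pH 7.5, 10 mM MgCl2, 150 mM NaCl, 1 mM DTT; 20 min compound preincubation, 60 min RT, ADP-Glo luminescence, normalized to ATP/ADP (max) and ATP-only (min).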

Experiment [21] is described as follows: Primary qHTS for inhibitors of nuclear receptor binding SET domain protein 2 (NSD2) in an isogenic RCH-ACV NSD2 p.E1099K mutant (9B) (AID 1645876). Note: potency is the fitted concentration of half-maximal effect; nearly all actives have a fitted effect of over 70% in size.
Experiment [22] in a line: qHTS to identify inhibitors of the type 1 interferon - major histocompatibility complex class I in skeletal muscle: primary screen against the NCATS Mechanism Interrogation Plate v5.0 (MIPE) Libary (AID 1347411).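 Note: plate controls were vehicle for no effect and reference inhibitor for full effect; nearly all actives have a fitted effect of over 65% in size.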 The essentials:
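Seed engineered human myoblasts (HLA-B HiBit) in medium without dexamethasone containing 4 ng/ml IFN-beta; after 1 hr add compound titrations (top 46 uM final). Incubate 24 hrs at 37 C, lyse 10 min with HiBiT reagent, read luminescence.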

The nature of experiment [23]: Primary qHTS for inhibitors of nuclear receptor binding SET domain protein 2 (NSD2) in an RCH-ACV wild type WT cells (2C) (AID 1645877). Note: nearly all actives have a fitted effect of over 70% in size.
The target in experiment [24] is Phospholipid hydroperoxide glutathione peroxidase GPX4 (Homo sapiens) (UniProt P36969). Kind of experiment: Primary qHTS Assay for Inhibitors of Recombinant Selenoprotein Glutathione Peroxidase 4 (GPX4) (AID 1845192). Note: % is set by controls: 0 for no effect and ±100 for the full control effect; nearly all actives have a fitted effect of over 65% in size. Conditions: outcome: dose series up to 50 µM unless noted. The essentials:
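Steps: GPX4 plus compound, 30 min RT; add GR/GSH/NADPH master mix; start with cumene hydroperoxide; read 340/450 nm fluorescence at 0 and 15 min. Finals were 200 nM GPX4, 1 mM GSH, 0.5 mM CHP, 0.5 mM NADPH, 100 nM GR.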

Cytochrome P450 2C19 (Homo sapiens), sequence (P33261 whole entry, looked up): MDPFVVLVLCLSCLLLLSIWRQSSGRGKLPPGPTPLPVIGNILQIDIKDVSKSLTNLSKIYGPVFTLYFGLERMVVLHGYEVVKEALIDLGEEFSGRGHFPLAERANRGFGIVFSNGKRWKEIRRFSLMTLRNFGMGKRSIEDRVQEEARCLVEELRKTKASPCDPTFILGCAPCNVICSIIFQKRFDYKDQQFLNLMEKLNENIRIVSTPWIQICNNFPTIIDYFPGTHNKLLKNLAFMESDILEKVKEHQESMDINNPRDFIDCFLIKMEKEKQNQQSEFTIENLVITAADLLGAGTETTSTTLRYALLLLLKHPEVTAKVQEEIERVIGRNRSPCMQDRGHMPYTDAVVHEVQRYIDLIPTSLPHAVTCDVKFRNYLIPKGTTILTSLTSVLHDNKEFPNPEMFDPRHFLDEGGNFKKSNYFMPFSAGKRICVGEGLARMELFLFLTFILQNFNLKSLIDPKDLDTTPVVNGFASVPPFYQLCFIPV
Cytochrome P450 3A4 (Homo sapiens), sequence (P08684 whole entry, looked up): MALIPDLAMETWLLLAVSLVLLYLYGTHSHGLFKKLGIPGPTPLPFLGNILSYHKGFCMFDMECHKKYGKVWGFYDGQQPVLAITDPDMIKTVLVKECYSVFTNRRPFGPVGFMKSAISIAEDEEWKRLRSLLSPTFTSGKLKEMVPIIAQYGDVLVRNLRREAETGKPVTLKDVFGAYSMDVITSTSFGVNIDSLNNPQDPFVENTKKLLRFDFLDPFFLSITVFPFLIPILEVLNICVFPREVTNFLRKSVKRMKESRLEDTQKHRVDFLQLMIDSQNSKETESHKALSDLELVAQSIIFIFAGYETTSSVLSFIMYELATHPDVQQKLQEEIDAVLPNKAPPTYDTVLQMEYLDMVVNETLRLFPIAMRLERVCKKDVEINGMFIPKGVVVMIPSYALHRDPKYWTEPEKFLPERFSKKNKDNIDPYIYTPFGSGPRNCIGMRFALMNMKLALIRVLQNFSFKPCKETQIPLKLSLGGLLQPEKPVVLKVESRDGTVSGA
Tyrosine-protein kinase Yes (Homo sapiens), sequence (P07947 whole entry, looked up): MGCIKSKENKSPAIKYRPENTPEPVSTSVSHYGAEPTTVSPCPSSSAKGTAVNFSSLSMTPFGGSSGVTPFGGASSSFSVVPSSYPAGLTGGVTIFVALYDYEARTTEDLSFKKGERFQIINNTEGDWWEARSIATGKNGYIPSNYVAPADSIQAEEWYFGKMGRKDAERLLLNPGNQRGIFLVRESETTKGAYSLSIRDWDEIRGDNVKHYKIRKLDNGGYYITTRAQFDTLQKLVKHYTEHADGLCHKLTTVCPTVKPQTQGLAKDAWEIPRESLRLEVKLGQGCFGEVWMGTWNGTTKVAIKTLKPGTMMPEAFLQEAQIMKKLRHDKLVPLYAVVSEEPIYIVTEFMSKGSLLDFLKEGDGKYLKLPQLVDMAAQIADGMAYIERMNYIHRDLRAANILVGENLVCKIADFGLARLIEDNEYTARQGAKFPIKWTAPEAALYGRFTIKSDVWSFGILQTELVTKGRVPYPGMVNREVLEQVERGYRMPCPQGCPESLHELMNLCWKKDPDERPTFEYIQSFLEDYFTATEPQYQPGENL
Ubiquitin carboxyl-terminal hydrolase 1 (Homo sapiens), sequence (O94782 whole entry, looked up): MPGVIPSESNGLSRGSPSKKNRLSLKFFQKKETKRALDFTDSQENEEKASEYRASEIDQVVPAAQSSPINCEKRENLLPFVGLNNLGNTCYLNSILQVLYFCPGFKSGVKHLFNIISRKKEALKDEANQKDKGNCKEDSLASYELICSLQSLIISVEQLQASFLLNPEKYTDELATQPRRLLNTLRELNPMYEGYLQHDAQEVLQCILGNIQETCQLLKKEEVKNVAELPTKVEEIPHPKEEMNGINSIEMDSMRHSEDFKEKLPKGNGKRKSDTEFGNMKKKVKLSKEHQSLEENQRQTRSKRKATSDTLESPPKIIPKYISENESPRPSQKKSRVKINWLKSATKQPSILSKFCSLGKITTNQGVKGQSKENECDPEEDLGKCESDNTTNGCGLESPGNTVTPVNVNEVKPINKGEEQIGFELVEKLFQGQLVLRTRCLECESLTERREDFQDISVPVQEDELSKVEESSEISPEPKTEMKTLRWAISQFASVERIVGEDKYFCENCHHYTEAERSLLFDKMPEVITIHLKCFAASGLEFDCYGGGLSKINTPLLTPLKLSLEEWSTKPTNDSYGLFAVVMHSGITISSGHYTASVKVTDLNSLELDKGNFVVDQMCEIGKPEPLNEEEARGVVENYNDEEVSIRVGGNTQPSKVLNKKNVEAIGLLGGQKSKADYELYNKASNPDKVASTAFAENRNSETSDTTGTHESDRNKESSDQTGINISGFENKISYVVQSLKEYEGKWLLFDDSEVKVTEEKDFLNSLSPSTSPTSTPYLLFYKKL
Lysosomal acid glucosylceramidase (Homo sapiens), sequence (P04062 whole entry, looked up): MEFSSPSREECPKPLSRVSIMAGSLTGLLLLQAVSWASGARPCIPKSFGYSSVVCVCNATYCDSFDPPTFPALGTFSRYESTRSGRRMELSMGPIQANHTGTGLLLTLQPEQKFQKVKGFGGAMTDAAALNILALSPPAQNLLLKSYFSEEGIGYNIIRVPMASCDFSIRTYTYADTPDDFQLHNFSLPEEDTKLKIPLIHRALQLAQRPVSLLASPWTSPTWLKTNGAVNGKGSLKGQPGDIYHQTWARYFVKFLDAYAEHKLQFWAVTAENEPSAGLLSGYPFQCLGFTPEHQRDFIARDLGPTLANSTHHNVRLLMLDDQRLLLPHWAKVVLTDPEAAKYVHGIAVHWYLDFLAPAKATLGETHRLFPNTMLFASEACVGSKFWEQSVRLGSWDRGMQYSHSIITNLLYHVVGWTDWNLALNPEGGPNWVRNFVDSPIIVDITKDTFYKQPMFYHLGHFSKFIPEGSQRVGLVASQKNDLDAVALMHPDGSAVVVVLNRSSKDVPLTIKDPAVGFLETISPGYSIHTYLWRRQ

On to `c1csc(CNc2ncnc3ccc(-c4ccc5c(c4)OCO5)cc23)c1`, for which the Potency in [1] is > 11.4 µM (inactive); in experiment [2], 0.398 µM (active); in [5], > 46 µM (inactive); in experiment [6], > 46 µM (inactive); in experiment [9] it was 0.398 µM (active); in [10], 3.98 µM (active). In [15], the Potency is 11.6 µM (active). In addition, the activity change, negative = inhibition in experiment [3] was 5.05% (inactive); in [13] (at 57.5 µM (top of the series)), 9.51% (inactive). The activity, negative = inhibition in [4] is -12.1% (inactive). The Potency entry in [7], in [8], in experiment [14], in experiment [16] and in experiment [17] was “inactive” each time. Further, the call in [11] and in experiment [12] was inactive. Further, the results for the max response in experiment [13] (measured here: cell count channel max response) and in [13] (measured here: lipid channel max response) were 14.3% and 25.9%, respectively.

As to `N#Cc1cccc(CN2CCC(N(Cc3cccnc3)C(=O)Nc3ccccc3-c3ccccc3)CC2)c1`, the Potency result in experiment [15], in experiment [18] and in experiment [17] was “inactive” in each case.

For `CN(c1ccc(NC(=O)Nc2ccc(OC(F)(F)F)cc2)cc1)c1ccnc(Nc2cccc(S(N)(=O)=O)c2)n1`, the Potency in experiment [19] is 0.0823 µM (active); in experiment [15], 18.4 µM (active); in experiment [21], 3.66 µM (active). Further, the result in experiment [20] was inactive. The Potency entry in experiment [17] was “inactive”.

With `CNC(=O)c1c(C)oc2cc(Oc3ncnc4cc(OC)c(OC)cc34)ccc12`, the Potency entry in experiment [15], in experiment [22], in experiment [23], in experiment [17] and in experiment [24] was “inactive” in each case.
